Screening data deposited in PubChem by several laboratories.
A selection: hits, their analogues and other compounds. The true share with any hit is near 4.5%.
Rtt109 Vps75 = inhibitors of C. albicans Rtt109/Vps75 HAT, primary screen, biochemical, ThioGlo CoA-SH fluorescence, plate reader; Histone acetyltransferase RTT109 (Candida albicans (strain SC5314 / ATCC MYA-2876)), …; purified Rtt109/Vps75, 4 h; inhibition, % at 34.9 µM; 330,000 tested, 0.16% active; AID 540336, 2011;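 active = inhibition of at least 50% in every replicate; inconclusive = best replicate reaches 50% inhibition but some replicates fall short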
Target sequence (Q5AAJ8 whole entry, looked up): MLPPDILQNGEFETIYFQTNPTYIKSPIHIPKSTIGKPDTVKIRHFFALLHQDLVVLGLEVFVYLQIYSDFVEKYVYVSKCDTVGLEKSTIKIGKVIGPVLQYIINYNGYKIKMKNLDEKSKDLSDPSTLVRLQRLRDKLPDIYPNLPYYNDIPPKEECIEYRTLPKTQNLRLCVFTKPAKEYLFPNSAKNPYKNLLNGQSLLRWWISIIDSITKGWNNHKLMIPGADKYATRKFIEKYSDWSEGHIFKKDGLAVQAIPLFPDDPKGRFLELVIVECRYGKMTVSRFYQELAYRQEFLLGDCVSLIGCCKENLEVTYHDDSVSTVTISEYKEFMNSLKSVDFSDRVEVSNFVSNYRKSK
Efflux pump mplx = inhibitors of Candida efflux pumps in yeast, primary screen, S. cerevisiae, Nile Red, multiplex; S. cerevisiae Candida pump triplex; inhibition, % at 10 µM; 330,000 tested, 0.44% active;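 active = plate passing quality check with inhibition over a set limit, or well fluorescence over plate mean plus 4 SD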;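 note: Nile Red retained in pooled yeast measured as flow cytometry median fluorescence; higher means more Nile Red kept so more efflux inhibition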
ALR inh = inhibitors of human ALR sulfhydryl oxidase, primary screen, biochemical, H2O2 detection, HRP-luminol luminescence, single point | FAD-linked sulfhydryl oxidase ALR (Homo sapiens), P55789 | purified ALR, DTT oxidation | inhibition, % (no concentration beside the values) | 290,000 tested, 3.8% active;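 active = mean replicate inhibition above about 79%, with every replicate also reaching it, limit read from the data; inconclusive = only one of the two criteria met; inactive = mean below limit and not every replicate reaching it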
GRK2 aptamer HTS = compounds blocking aptamer binding on GRK2 – biochemical, human GRK2, bead flow cytometry, HTS, primary screen. Beta-adrenergic receptor kinase 1 (Homo sapiens), P25098. FAM-aptamer displacement from GRK2. inhibition of aptamer binding, % at 10 µM. 330,000 tested, 0.59% active. AID 488847, 2010;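 active = inhibition of aptamer binding above 40%, roughly 3 SD of noise, on plates passing a quality check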;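 note: median bead fluorescence of bound FAM aptamer so fluorescent compounds give negative values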
HDAC3 inhib = HDAC3 deacetylase inhibitors, primary screen, biochemical, fluorescence, cell-free homogeneous; inhibition, % at 8.3 µM; Histone deacetylase 3 (Homo sapiens), O15379; 320,000 tested, 0.15% active; AID 2718, 2010; recombinant HDAC3, fluorogenic peptide/trypsin coupled; in the data active = inhibition above about 26%, passing the limit was not always enough; inconclusive = no clear call, values can overlap the other calls
Rce1 inh = yeast Rce1p protease inhibitors, primary screen, biochemical, fluorescence, cell-free homogeneous. CAAX prenyl protease 2 (Saccharomyces cerevisiae (strain ATCC 204508 / S288c)), Q03530. yeast membranes, quenched prenylated peptide cleavage fluorescence. calls only. 290,000 tested, 0.27% active. AID 2563, 2010;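 active = fall in fluorescence gain of 50% or more versus controls, with final raw signal at or below 3038400; inconclusive = same 50% fall but final raw signal above 3038400; inactive = fall in fluorescence gain under 50%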
Target sequence (Q03530 whole entry, looked up): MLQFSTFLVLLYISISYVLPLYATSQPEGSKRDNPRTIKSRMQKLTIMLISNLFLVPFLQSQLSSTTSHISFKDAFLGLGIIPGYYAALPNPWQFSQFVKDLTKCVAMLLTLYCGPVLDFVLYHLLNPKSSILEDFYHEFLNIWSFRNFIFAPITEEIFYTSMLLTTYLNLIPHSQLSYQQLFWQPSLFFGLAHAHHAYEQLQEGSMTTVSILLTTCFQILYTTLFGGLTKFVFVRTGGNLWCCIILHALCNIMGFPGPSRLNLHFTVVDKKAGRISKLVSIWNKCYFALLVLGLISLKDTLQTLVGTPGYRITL
Numbers stand for hits; – = inactive; ? = inconclusive; · = no result shown; + = active, no number; ! = repeats disagree.

SMILES	Rtt109 Vps75	Efflux pump mplx	ALR inh	GRK2 aptamer HTS	HDAC3 inhib	Rce1 inh
COc1ccccc1C1NC(c2ccccc2OC)C(C)C(=O)C1C (stereo not drawn)	–	–	·	–	·	–
O=C(Nc1cc(Cl)ccc1C(=O)O)c1ccc(CN2C(=O)c3ccccc3C2=O)cc1	–	–	·	–	–	–
Cc1ccc2c(C)c(C(=O)N(Cc3ccc(F)cc3)C3CCS(=O)(=O)C3)oc2c1 (stereo not drawn)	–	–	–	–	–	+
O=C(O)c1ccc2c(c1)SC1=NS(=O)(=O)CCN12	–	–	–	–	–	–
Cc1noc(C)c1COC(=O)c1ccccc1NC(=O)c1ccco1	–	–	–	–	–	–
Cc1cc2nc(-c3cccnc3SCC(=O)NCc3ccco3)[nH]c2cc1C	–	–	98.6	–	–	–
CC(C)CN(C(=O)C1=NN(c2ccccc2)C(=O)CC1)c1c(N)n(Cc2ccccc2)c(=O)[nH]c1=O	–	–	–	–	–	·
Cc1ccc(CNC(=O)c2cc3ccccc3oc2=O)cc1	–	–	–	–	?	–
CCCCc1c(O)nc(SCC(=O)Nc2ccc(C)cc2)n(-c2ccc(OC)cc2)c1=O	–	–	99	–	–	–
Cn1c(SCC(=O)N2CCCC2=O)nc2ccccc21	–	–	·	–	–	–
Cc1ccc2nc(C)cc(N/N=C/c3cccnc3)c2c1	–	–	99.3	–	–	–
COc1cc([C@H]2Oc3cc([C@H]4Oc5cc(O)cc(O)c5C(=O)[C@@H]4O)ccc3O[C@@H]2CO)ccc1O	–	–	99	–	–	–
O=C(NCC1CCCN(Cc2ccc3c(c2)OCCO3)C1)c1ccc2c(c1)OCO2 (stereo not drawn)	–	–	·	–	–	–
O=C(CSc1ccc2c(c1)OCCO2)NCc1ccco1	–	–	97.8	–	–	–
COc1cc(CNc2cc(C)ccc2C)cc(OC)c1OC	–	–	99	–	–	·
CCc1noc(C)c1C(=O)N1CCN(S(=O)(=O)c2c(C)c(C)cc(C)c2C)CC1	–	–	–	–	–	–
CCCN1/C(=C2/SC(=S)N(CC)C2=O)C=Cc2ccccc21	–	–	–	–	–	–
Cc1cc(C(=O)Nc2ccc3c(c2)OCO3)no1	–	–	–	–	–	–
CCOc1ccc(NC(=O)CSc2nc3c([nH]c4ccccc43)c(=O)n2C)cc1	–	–	–	–	–	–
CCOc1ccc(N2C(=O)CC(N3CCc4ccccc43)C2=O)cc1 (stereo not drawn)	–	–	–	–	–	–
Cc1cc(Br)c(NC(=O)COC(=O)C2CCCCC2)c(Br)c1	–	–	–	–	–	·
Cc1ccc([N+](=O)[O-])cc1NC(=O)c1ccc2c(c1)OCO2	–	–	–	–	–	·
O=C(Nc1nnc(C2CC2)o1)c1ccc(S(=O)(=O)N2CCCc3ccccc32)cc1	–	–	96	–	–	–
COc1ccc(-c2nnc(NC(=O)c3ccc(S(=O)(=O)N4CCCc5ccccc54)cc3)o2)cc1	–	–	–	–	–	–
Cc1ccc(N2C(=O)c3ccc(C(=O)N4CCN(c5ccc(C)c(C)c5)CC4)cc3C2=O)cc1	–	–	–	–	–	–
SMILES	Rtt109 Vps75	Efflux pump mplx	ALR inh	GRK2 aptamer HTS	HDAC3 inhib	Rce1 inh
COc1cc(/C=N/NC(=O)c2nnn(-c3nonc3N)c2-c2cccs2)ccc1O	–	–	89.3	–	–	–
CCn1c(CCNC(=O)c2cccs2)nnc1SCC(=O)c1ccc(OC)cc1	–	–	–	–	26.6	–
COc1ccc(NC2CCCN(C(=O)CCCn3cncn3)C2)cc1OC (stereo not drawn)	–	–	93.9	–	–	–
CN(C)c1ccc(/C=N/NS(=O)(=O)c2ccc(Br)cc2)cc1	–	–	90	–	–	–
CC1CC(C)CN(C(=O)c2ccc3ncsc3c2)C1 (stereo not drawn)	–	–	79	–	–	·
Cc1ccc(-c2nc(SCC(=O)NCCN3C(=O)CSC3=O)[nH]c2-c2ccc(C)cc2)cc1	·	–	88	–	–	–
CCn1cc(C(=O)NCCC(=O)NCCCO)c(=O)c2cc3c(cc21)OCO3	–	–	–	–	–	–
CCc1nnc(NC(=O)CN2C(=O)c3ccccc3C2=O)s1	55	–	–	–	–	–
Cc1ccc(CCNC(=O)CS(=O)Cc2nc(-c3cccs3)oc2C)cc1 (stereo not drawn)	–	–	·	–	–	–
O=C(CN1CCN(c2ccc(F)cc2)CC1)Nc1cccnc1Cl	–	–	–	–	–	·
O=C1NC(=O)/C(=C/c2cc3c(cc2Br)OCO3)S1	–	–	96	–	–	–
CN1c2ccccc2C(C)(C)C12C=Cc1cc(O)ccc1O2 (stereo not drawn)	–	–	79.7	–	–	–
S=c1[nH]nc(-c2c[nH]c3ccccc23)o1	–	–	97.9	–	–	–
O=C(/C=C/c1cccs1)Nc1sc2c(c1C(=O)O)CCCC2	–	–	88	–	–	–
CN(C)c1ccc(-c2nc3ccccc3n2C)cc1	–	–	91.4	–	–	?
Cn1c(SCc2ccc([N+](=O)[O-])cc2)nc2c(c1=O)SCC2	–	–	99	–	–	–
N#C/C(=C\c1ccc(-c2ccccc2[N+](=O)[O-])o1)C(=O)Nc1nc(-c2cccs2)cs1	–	–	–	56.0	–	–
CC1=CC(C)(C)N2C(=O)C(=Nc3ccc(O)cc3)c3cccc1c32	–	–	96.9	–	–	–
CCCn1c(CCNC(=O)c2cccs2)nc2ccccc21	–	–	–	–	–	–
COc1cc(C2Nn3c(nnc3-c3ccccc3OC)S2)ccc1O (stereo not drawn)	–	–	98.7	–	–	–
CC(C)[C@H](NC(=O)c1ccccc1)C(=O)OCC(=O)c1ccccc1F	–	–	88	–	–	–
CCC(C(=O)NCCCN1CCN(C)CC1)n1nc(C)n2c(cc3occc32)c1=O (stereo not drawn)	–	–	–	–	–	–
Cc1cc(C(=O)CSc2nn3c(=O)c(C(C)(C)C)nnc3s2)c(C)n1C	–	–	92.3	–	–	–
COc1ccc(OC)c(NC(=O)CSc2nnc(CNc3ccc(F)cc3)o2)c1	–	–	91	–	–	–
Nc1ccccc1NC(=O)c1ccccc1	–	–	·	–	75	–
SMILES	Rtt109 Vps75	Efflux pump mplx	ALR inh	GRK2 aptamer HTS	HDAC3 inhib	Rce1 inh
O=C(Cn1nnc2ccccc21)OCC(=O)c1ccc(F)cc1	–	–	–	–	–	–
Cc1cc(NC(=O)CSc2nnc(C(F)(F)F)n2C)no1	–	–	–	–	–	·
CCOC(=O)c1sc(=S)n(C)c1N	–	–	98.9	–	–	–
O=C(c1ccc(CS(=O)Cc2ccccc2Cl)o1)N1CCN(c2cccc(Cl)c2)CC1 (stereo not drawn)	–	–	99	–	–	–
CC(=O)Nc1ccc(NC(=S)NC(=O)C2CCCC2)cc1	–	–	–	–	–	–
O=C(CSc1nc2sc3c(c2c(=O)n1-c1ccccc1)CCCC3)NCc1ccco1	–	–	·	–	·	–
COC(=O)c1ccc(NC(=O)N2CCOCC2)cc1	–	–	–	–	–	–
CCCc1nnc(NC(=O)CN2C(=O)c3ccccc3C2=O)s1	–	–	–	–	–	–
